Some of the results follow. How many sequences the whole screen found active is unknown.
B1: FS-2162 (peptide)
chain: CARNRRRVCKAGNASASA
B2: FS-3013 (peptide)
chain: CARNSRFRCRAGNASASA
B3: FS-2163 (peptide)
chain: CARNRRVTRRAGNASASA
B4: FS-2283 (peptide)
chain: CARNRRHIEKAGNASASA
B5: FS-2732 (peptide)
chain: CARNRRAFGDAGNASASA
B6: HC550 (peptide)
chain: CAKGKWVPGAAGNASASA
B7: HC131 (peptide)
chain: CAEVVKSTWVAGNASASA
B8: HC142 (peptide)
chain: CAEVVTGTWVAGNASASA
B9: HC2026 (peptide)
chain: CAVVMCSMSYAGNASASA
B10: FS-1509 (peptide)
chain: CAAKRRTKRDAGNASASA
B11: FS-1579 (peptide)
chain: CAVKKRTKRDAGNASASA
B12: FS-967 (peptide)
chain: CAVVNTTKRDAGNASASA
B13: HC1786 (peptide)
chain: CAMEMEECSQAGNASASA
B14: FS-282 (peptide)
chain: CAQGERSRRLAGNASASA
B15: FS-16 (peptide)
chain: CACRARRRRLAGNASASA
B16: FS-478 (peptide)
chain: CAQDVRCRRLAGNASASA
B17: FS-135 (peptide)
chain: CALRGRSRRLAGNASASA
B18: HC1753 (peptide)
chain: CAMEECSQRLAGNASASA
B19: FS-109 (peptide)
chain: CAWPTRRRRLAGNASASA
B20: HC1490 (peptide)
chain: CAIYQCCDLDAGNASASA
B21: HC470 (peptide)
chain: CAPCTINYTIAGNASASA
B22: HC2447 (peptide)
chain: CAEFEVPCHRAGNASASA
B23: FS-1193 (peptide)
chain: CAEPARRRRLAGNASASA
B24: FS-1204 (peptide)
chain: CAGRGRRRRLAGNASASA
B25: FS-1233 (peptide)
chain: CALRQRRRRLAGNASASA
B26: HC2510 (peptide)
chain: CASTVCSAHLAGNASASA
B27: FS-1417 (peptide)
chain: CASRVRTGRSAGNASASA
B28: FS-22 (peptide)
chain: CAELSRTGRSAGNASASA
B29: HC1022 (peptide)
chain: CAMLAEQFKQAGNASASA
B30: FS-747 (peptide)
chain: CAALNRRKKQAGNASASA
B31: FS-748 (peptide)
chain: CAALNRTGRSAGNASASA
B32: FS-1492 (peptide)
chain: CATCNRRKKEAGNASASA

Molecular target: furin, P09958
Sequence (P09958 whole entry): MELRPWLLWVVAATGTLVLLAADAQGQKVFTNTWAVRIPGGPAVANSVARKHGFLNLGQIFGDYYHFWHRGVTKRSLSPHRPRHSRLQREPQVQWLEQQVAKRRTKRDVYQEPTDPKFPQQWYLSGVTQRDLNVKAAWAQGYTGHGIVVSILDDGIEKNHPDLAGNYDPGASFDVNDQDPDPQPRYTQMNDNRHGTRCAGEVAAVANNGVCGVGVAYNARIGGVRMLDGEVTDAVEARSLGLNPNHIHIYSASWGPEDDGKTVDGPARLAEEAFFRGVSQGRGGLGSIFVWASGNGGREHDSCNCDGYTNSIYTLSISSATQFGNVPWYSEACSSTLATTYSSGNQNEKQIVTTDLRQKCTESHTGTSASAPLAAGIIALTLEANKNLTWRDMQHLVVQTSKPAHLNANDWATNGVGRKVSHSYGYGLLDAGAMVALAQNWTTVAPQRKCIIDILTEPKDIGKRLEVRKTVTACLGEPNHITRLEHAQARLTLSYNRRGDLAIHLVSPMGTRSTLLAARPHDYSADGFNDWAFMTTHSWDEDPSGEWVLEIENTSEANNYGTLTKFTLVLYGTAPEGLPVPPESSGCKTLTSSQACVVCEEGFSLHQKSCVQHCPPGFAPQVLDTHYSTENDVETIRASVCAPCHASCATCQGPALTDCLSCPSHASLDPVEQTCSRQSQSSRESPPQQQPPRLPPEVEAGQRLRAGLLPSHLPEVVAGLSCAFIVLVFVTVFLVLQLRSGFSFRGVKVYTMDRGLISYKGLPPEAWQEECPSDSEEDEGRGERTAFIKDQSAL
Assay: furin cleavage Z-score vs untreated control; higher = more cleavage, active = 3.5 or more, inactive = 1 or less, 8 variable residues between constant flanks
Method in brief: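 The cleavage Z-score is the log read count relative to furin-free reactions, lowess-adjusted and scaled by median absolute deviation. Counts came from sequencing DNA released from bead-bound 8-mer peptide–cDNA fusions after digestion with purified furin for 7.5, 15 or 30 min.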
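Also: purified furin at 1:10 enzyme:substrate in 50 mM HEPES pH 7.5.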

Sequence | furin cleavage Z-score (7.5 min) | furin cleavage Z-score (15 min) | furin cleavage Z-score (30 min)
B1 | -0.833 (inactive) | -0.214 (inactive) | 0.898 (inactive)
B2 | 0.23 (inactive) | 0.474 (inactive) | 0.565 (inactive)
B3 | 10.8 (active) | 11.8 (active) | 10.4 (active)
B4 | 6.22 (active) | 6.56 (active) | 6.5 (active)
B5 | 6.61 (active) | 9.22 (active) | 8.81 (active)
B6 | 0.591 (inactive) | -0.0194 (inactive) | 1.21
B7 | -2.1 (inactive) | -0.614 (inactive) | -0.545 (inactive)
B8 | -0.000356 (inactive) | -0.439 (inactive) | 1.54
B9 | -0.445 (inactive) | 0.764 (inactive) | 0.688 (inactive)
B10 | 13.3 (active) | 12.3 (active) | 8.72 (active)
B11 | 13.7 (active) | 14.1 (active) | 11.3 (active)
B12 | 0.253 (inactive) | 1.14 | 0.849 (inactive)
B13 | 0.949 (inactive) | -0.743 (inactive) | 0.205 (inactive)
B14 | 0.753 (inactive) | 4.38 (active) | 1.23
B15 | 9.49 (active) | 9.51 (active) | 8.36 (active)
B16 | 1.46 | 1.58 | 0.0369 (inactive)

Sequence | furin cleavage Z-score (7.5 min) | furin cleavage Z-score (15 min) | furin cleavage Z-score (30 min)
B17 | 3.28 | 5.92 (active) | 6.35 (active)
B18 | 0.426 (inactive) | -0.514 (inactive) | 1.09
B19 | 8.56 (active) | 10.6 (active) | 9.39 (active)
B20 | -1.27 (inactive) | -0.493 (inactive) | -0.515 (inactive)
B21 | -0.109 (inactive) | -0.36 (inactive) | -0.753 (inactive)
B22 | 1.12 | 0.425 (inactive) | 0.814 (inactive)
B23 | 3.5 (active) | 3.06 | 4.29 (active)
B24 | 0.638 (inactive) | 1.19 | 1.19
B25 | 7.25 (active) | 8.53 (active) | 7.51 (active)
B26 | 0.637 (inactive) | 0.629 (inactive) | 0.755 (inactive)
B27 | 9.44 (active) | 9.57 (active) | 7.69 (active)
B28 | 3.94 (active) | 5.44 (active) | 5.19 (active)
B29 | 1.62 | -0.39 (inactive) | 0.514 (inactive)
B30 | 3.62 (active) | 5.46 (active) | 3.99 (active)
B31 | 9.18 (active) | 11.6 (active) | 9.72 (active)
B32 | 0.181 (inactive) | 1.51 | 1.86

Reference: the supplement of paper PMC3545927
